# Calls of active or inactive are those of the source.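 The calls were made as follows, unless noted: active = normalized viability below 100% at a tested concentration; inactive = the rest.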 Numbered stars: 1 amine (or outer) side, 2 acyl side, 3 side chain; on linkers, the order of the positions; unused ones are H or OH. Bridge positions count the residues as written; N and C are the ends. Square brackets hold non-standard residues; d marks the D form. Peptide text beside a SMILES is read from it. * marks the point of attachment. X4 = NC1=N[C@@H]([C@H](N[*:1])C(=O)[*:2])C[C@H](O)N1; ΔAla(Z-3-ureido) = NC(=O)N/C=C(\N)C(=O)O; β3hOrn = NCCC[C@H](N)CC(=O)*; Dap = NC[C@H](N)C(=O)O
# Assays:
# [1] = sensitizers of A549 cells to miR-34 induction, primary screen, imaging, A549 dox-inducible miR-34, nuclei and caspase counts (AID 1347080;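 active = compounds whose cell count with miR-34 switched on is under 0.7 times the count with it off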); details: A549 miR-34 inducible, Hoechst nuclei count, 48 h
# [2] = survival rescue of mitochondrial mutant cells in low glucose, primary screen, MELAS cybrids, Rieske KO mouse fibroblasts, CellTiter-Glo (AID 1508586;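 active = mean z-score across replicates of 1.96 or higher in either the MELAS or the Rieske mutant cell line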;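 also: z relative to plate mean and SD of compound and empty wells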)
# [3] = viability rescue of complex I mutant cybrids, primary screen, cell-based, galactose medium, ATP luminescence (AID 1645843;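 active = z-score of at least 1.8 in each of two replicates, scored against plate mean and spread of sample wells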;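 also: positive z means more ATP and so rescue of galactose-driven cybrid death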); details: complex I mutant cybrid cells, 72 h, stronger effect = higher value
# [4] = liver-stage malaria parasite growth inhibition, primary screen, cell-based, HepG2, luciferase luminescence, HepG2 viability (AID 624349; in the data active = parasite load remaining mostly below about 12%, no sharp cut-off; inactive = mostly above about 10%;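 also: 100% = mean of DMSO negative control wells on the same plate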); details: P. berghei liver stage in HepG2, luciferase luminescence, concentration not given here; parasite load remaining: stronger effect = lower value; viability: measured here: HepG2 viability without parasites
# [5] = target: NAD(+) hydrolase SARM1 (Homo sapiens) (UniProt Q6SZW1); experiment: SARM1 TIR NADase inhibitors, cell lysate, NAD-Glo luminescence (AID 1508614;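 active = compound whose remaining NAD level is above about 45 nM, limit read from the data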;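 also: higher remaining NAD means stronger inhibition of SARM1 NADase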); details: SAM-TIR HEK293T lysate NADase, at 1 µM, stronger effect = higher value
# Chain of NAD(+) hydrolase SARM1 (Homo sapiens) (Q6SZW1 whole entry, looked up): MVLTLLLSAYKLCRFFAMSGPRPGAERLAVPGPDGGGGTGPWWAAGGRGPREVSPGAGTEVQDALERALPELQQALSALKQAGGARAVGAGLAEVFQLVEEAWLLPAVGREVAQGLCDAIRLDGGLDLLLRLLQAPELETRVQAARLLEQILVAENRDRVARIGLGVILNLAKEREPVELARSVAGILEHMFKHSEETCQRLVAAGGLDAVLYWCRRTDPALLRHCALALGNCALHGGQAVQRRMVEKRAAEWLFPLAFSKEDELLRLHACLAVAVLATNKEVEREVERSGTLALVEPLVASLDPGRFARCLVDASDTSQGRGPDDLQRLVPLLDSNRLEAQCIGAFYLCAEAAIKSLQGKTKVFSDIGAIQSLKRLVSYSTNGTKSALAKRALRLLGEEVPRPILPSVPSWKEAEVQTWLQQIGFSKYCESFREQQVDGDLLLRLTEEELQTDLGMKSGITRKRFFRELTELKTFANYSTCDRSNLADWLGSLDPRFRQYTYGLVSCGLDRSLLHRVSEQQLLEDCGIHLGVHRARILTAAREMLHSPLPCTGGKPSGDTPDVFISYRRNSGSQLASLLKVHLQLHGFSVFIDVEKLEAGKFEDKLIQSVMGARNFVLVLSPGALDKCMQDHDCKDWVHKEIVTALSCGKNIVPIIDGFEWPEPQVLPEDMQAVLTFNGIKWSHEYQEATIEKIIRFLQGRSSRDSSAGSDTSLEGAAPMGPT
# [6] = ovarian cancer cell viability with rucaparib, profiling panel, oncology-focused library, rucaparib conditional (AID 1508598); details: patient-derived ovarian cancer cells, CellTiter-Glo viability, 144 h, stronger effect = lower value
# [7] = stronger effect = lower value, cell number ratio, induced over uninduced
# [8] = measured here: relative caspase fold change +Dox/-Dox
# [9] = measured here: total cells with miR-34 induction, stronger effect = lower value
# [10] = measured here: total cells without miR-34 induction
# [11] = MELAS cybrid survival, CellTiter-Glo 48 h, stronger effect = higher value
# [12] = Rieske KO mouse fibroblast survival, CellTiter-Glo 72 h
smiles,measurement,setting,value
CC(=O)C=Cc1cn(C)c2ccccc12,fold change,[1]; [7],0.824 (inactive)
same,fold change,[1]; [8],0.579
same,cell count,[1]; [9],7690
same,cell count,[1]; [10],9340
same,z-score,[2]; [11],1.15 (inactive)
same,z-score,[2]; [12],0.123
same,z-score,[3],0.49 (inactive)
CN(C)c1ccc(C(=O)O)cc1,fold change,[1]; [7],0.927 (inactive)
same,fold change,[1]; [8],0.253
same,cell count,[1]; [9],8940
same,cell count,[1]; [10],9650
same,z-score,[2]; [11],-0.46 (inactive)
same,z-score,[2]; [12],0.0916
same,z-score,[3],0.71 (inactive)
CO/N=C(\C(=O)N[C@@H]1C(=O)N2C(C(=O)O)=C(C[N+]3(C)CCCC3)CS[C@H]12)c1csc(N)n1,parasite load remaining,[4],85.4% (inactive)
same,viability,[4],76.2%
same,fold change,[1]; [7],0.925 (inactive)
same,fold change,[1]; [8],0.702
same,cell count,[1]; [9],8990
same,cell count,[1]; [10],9720
same,z-score,[2]; [11],-1.62 (inactive)
same,z-score,[2]; [12],-0.496
same,remaining NAD,[5],10 nM (inactive)
CC(C)(C)C(=O)Nc1ccc2c(c1)C(=O)C(=O)c1ccccc1-2,fold change,[1]; [7],1.31 (inactive)
same,fold change,[1]; [8],0.69
same,cell count,[1]; [9],833
same,cell count,[1]; [10],636
same,z-score,[2]; [11],0.258 (inactive)
same,z-score,[2]; [12],-7.92
same,viability,"[6]; at 0.000305 µM, OCI-C5x cells, with rucaparib 10 µM, 100% = cells with rucaparib alone",109% (inactive)
same,viability,"[6]; at 0.000305 µM, OCI-C5x cells, without rucaparib",109% (inactive)
same,viability,"[6]; at 0.000305 µM, OCI-P5x cells, with rucaparib 20 µM, 100% = cells with rucaparib alone",95.2% (active)
same,viability,"[6]; at 0.000305 µM, OCI-P5x cells, without rucaparib",90.7% (active)
same,viability,"[6]; at 0.00122 µM, OCI-C5x cells, with rucaparib 10 µM, 100% = cells with rucaparib alone",127% (inactive)
same,viability,"[6]; at 0.00122 µM, OCI-C5x cells, without rucaparib",103% (inactive)
same,viability,"[6]; at 0.00122 µM, OCI-P5x cells, with rucaparib 20 µM, 100% = cells with rucaparib alone",99.1% (active)
same,viability,"[6]; at 0.00122 µM, OCI-P5x cells, without rucaparib",91.1% (active)
same,viability,"[6]; at 0.00488 µM, OCI-C5x cells, with rucaparib 10 µM, 100% = cells with rucaparib alone",116% (inactive)
same,viability,"[6]; at 0.00488 µM, OCI-C5x cells, without rucaparib",114% (inactive)
same,viability,"[6]; at 0.00488 µM, OCI-P5x cells, with rucaparib 20 µM, 100% = cells with rucaparib alone",78.7% (active)
same,viability,"[6]; at 0.00488 µM, OCI-P5x cells, without rucaparib",63.1% (active)
same,viability,"[6]; at 0.0195 µM, OCI-C5x cells, with rucaparib 10 µM, 100% = cells with rucaparib alone",119% (inactive)
same,viability,"[6]; at 0.0195 µM, OCI-C5x cells, without rucaparib",112% (inactive)
same,viability,"[6]; at 0.0195 µM, OCI-P5x cells, with rucaparib 20 µM, 100% = cells with rucaparib alone",79% (active)
same,viability,"[6]; at 0.0195 µM, OCI-P5x cells, without rucaparib",64.3% (active)
same,viability,"[6]; at 0.0781 µM, OCI-C5x cells, with rucaparib 10 µM, 100% = cells with rucaparib alone",118% (inactive)
same,viability,"[6]; at 0.0781 µM, OCI-C5x cells, without rucaparib",113% (inactive)
same,viability,"[6]; at 0.0781 µM, OCI-P5x cells, with rucaparib 20 µM, 100% = cells with rucaparib alone",63.5% (active)
same,viability,"[6]; at 0.0781 µM, OCI-P5x cells, without rucaparib",45.6% (active)
same,viability,"[6]; at 0.313 µM, OCI-C5x cells, with rucaparib 10 µM, 100% = cells with rucaparib alone",81.1% (active)
same,viability,"[6]; at 0.313 µM, OCI-C5x cells, without rucaparib",112% (inactive)
same,viability,"[6]; at 0.313 µM, OCI-P5x cells, with rucaparib 20 µM, 100% = cells with rucaparib alone",29.6% (active)
same,viability,"[6]; at 0.313 µM, OCI-P5x cells, without rucaparib",18.8% (active)
same,viability,"[6]; at 1.25 µM, OCI-C5x cells, with rucaparib 10 µM, 100% = cells with rucaparib alone",114% (inactive)
same,viability,"[6]; at 1.25 µM, OCI-C5x cells, without rucaparib",113% (inactive)
same,viability,"[6]; at 1.25 µM, OCI-P5x cells, with rucaparib 20 µM, 100% = cells with rucaparib alone",103% (inactive)
same,viability,"[6]; at 1.25 µM, OCI-P5x cells, without rucaparib",104% (inactive)
same,viability,"[6]; at 5 µM, OCI-C5x cells, with rucaparib 10 µM, 100% = cells with rucaparib alone",70.9% (active)
same,viability,"[6]; at 5 µM, OCI-C5x cells, without rucaparib",107% (inactive)
same,viability,"[6]; at 5 µM, OCI-P5x cells, with rucaparib 20 µM, 100% = cells with rucaparib alone",2.26% (active)
same,viability,"[6]; at 5 µM, OCI-P5x cells, without rucaparib",7.62% (active)
NCCC[C@H](N)CC(=O)N[C@H]1CNC(=O)[C@H]([C@H]2C[C@H](O)NC(N)=N2)NC(=O)/C(=C/NC(N)=O)NC(=O)[C@H](CO)NC(=O)[C@H](CO)NC1=O (β3hOrn-[Dap]SS[ΔAla(Z-3-ureido)][X4]; lactam 1-C),parasite load remaining,[4],90.6% (inactive)
same,viability,[4],75%
same,fold change,[1]; [7],0.967 (inactive)
same,fold change,[1]; [8],0.791
same,cell count,[1]; [9],9150
same,cell count,[1]; [10],9470
same,z-score,[2]; [11],-0.695 (inactive)
same,z-score,[2]; [12],-0.532
same,remaining NAD,[5],10 nM (inactive)
O=S(=O)(O)CCCN1CCOCC1,fold change,[1]; [7],0.928 (inactive)
same,fold change,[1]; [8],0.665
same,cell count,[1]; [9],8750
same,cell count,[1]; [10],9420
same,z-score,[2]; [11],0.595 (inactive)
same,z-score,[2]; [12],-0.353
same,z-score,[3],0.105 (inactive)

# Reference: PubChem BioAssay
